Whole data set: some 13,000 compounds, median “IFI” near 4, cut for the highest 2% near 17. This is one part of a sample in which the highest values are shown more often than they occur.
Assay: GSK_TCMDC: Inhibition Frequency Index (IFI). The number of non-kinase HTS assays where a compound showed > 50 % inhibition, expressed as a percentage of the number of such assays in which the compound was tested
Assay type: functional

Structure (SMILES) | IFI [%]
CC1CC1C(=O)NC1CCN(CC2(c3ccccc3)CCCCC2)CC1 (configuration not stated) | 6.38
COc1ccccc1CCNc1ncnc2c1[nH]c1ccc(F)cc12 | 20.5
O=C(Nc1ccc([N+](=O)[O-])cc1)Nc1cc(C(F)(F)F)ccc1F | 8.62
Cc1c(CN2CCCCC2)cccc1OCCCNc1nc(NCCc2ccc(O)cc2)nc(N2CCNCC2)n1 | 7.58
CCN(CCCN1CCCCC1)c1cc(C)nc(Nc2ccc(C)cc2)n1 | 2.56
O=C(Cc1ccc(-c2ccccc2)cc1)N[C@H]1CCN(Cc2ccc(OCCCN3CCCCC3)cc2)C1 | 7.53
CC(Cc1ccc(OCCN2CCN(c3cccc(Cl)c3)CC2)cc1)NCC(O)c1cccc(C(F)(F)F)c1 (configuration not stated) | 17.2
CC(C)C[C@H](NC(=O)c1cc2ccccc2s1)C(=O)N[C@H]1CCN(Cc2ccc(I)c(OC3CCN(C)C3)c2)C1 (some centres not stated) | 16.7
Cc1cc(N[C@@H](Cc2ccccc2)C(=O)NCc2cccs2)nc(NCC2CCCCC2)n1 | 16.3
CN(C)Cc1cccc(-c2cc3c(-c4cnn(C)c4)c(Cl)cnc3[nH]2)c1 | 22.2
CN1CCCC(CN2CCN(Cc3cccc(-c4cccc(-c5nc6ccccc6[nH]5)c4)c3)CC2)C1 (configuration not stated) | 7.04
COc1ccc(-n2cc(C(=O)c3cc(Br)ccc3O)cc(C#N)c2=O)cc1Cl | 14.8
CC(C)Oc1cc2c(cc1NS(=O)(=O)c1ccc(-c3ccc(Cl)cc3)cc1)CCN(C)CC2 | 12.4
CC(CN(C)C)C(=O)Nc1cccc(-c2ccc(-c3nc4cc(C(F)(F)F)ccc4[nH]3)cc2)c1 (configuration not stated) | 6.31
O=C(NCCCCN1CCC(c2ccc3ccccc3c2O)CC1)c1ccc(-c2ccc(Cl)cc2)cc1 | 15.1
CCCc1ccc(S(=O)(=O)Nc2ccc3c(c2)CCC3)cc1 | 2.26
Cc1ccc(CCC(C)NCC(O)c2cccc(Cl)c2)cc1 (configuration not stated) | 2.96
CC(=O)Nc1nc(C(=O)Nc2ccc(-c3cccc(-c4nc5cc(C(F)(F)F)ccc5[nH]4)c3)cc2)cs1 | 6.03
COc1cccc(OC)c1CN1CCC(N(C)CCCCCCCCCN2CCC(OC(=O)Nc3ccccc3-c3ccccc3)CC2)CC1 | 17.3
Cc1cc(=NN=CC=Cc2ccccc2)c2cc(F)ccc2[nH]1 | 0.75
COc1ccc(CCN(C)CCCCc2ccc(NC(=O)c3cccc4c(=O)c5cc(F)ccc5sc34)cc2)cc1OC | 10
Cc1nc(-c2cccc(Nc3nccc(NCC(O)c4ccccc4)n3)c2)cs1 (configuration not stated) | 24.1
CNC(=O)C(C)N(c1ccc(Cl)cc1)c1nc(C(C)(C)C)cs1 (configuration not stated) | 4.76

Structure (SMILES) | IFI [%]
CO/C(=C\C=C\c1cc2cc(Cl)c(Cl)cc2[nH]1)C(=O)NCCCN1CCN(c2cccc(Cl)c2)CC1 | 8.27
CC(C)Cn1cc(C2CCN(CCN3CCC(CNC(=O)c4ccc(-c5ccc(C(F)(F)F)cc5)cc4)CC3)CC2)c2ccccc21 | 9.17
COc1cc(C)nc2ccc(NC(=O)Nc3ccc([N+](=O)[O-])cc3C)cc12 | 3.01
CCc1c(C(=O)NC2CCC(N3CCC(c4ccccc4C)CC3)CC2)[nH]c2ccc(Br)cc12 (configuration not stated) | 15.8
Cc1cc(Nc2ccncc2)n2nc(C)c(-c3ccc(Cl)cc3)c2n1 | 1.69
CC1(CCN2CCC(c3c[nH]c4cnccc34)CC2)CCCc2c(Br)cccc2C1=O (configuration not stated) | 8.51
Cc1cc(NCCC(=O)Nc2ccccc2)nc(NCCOc2ccccc2)n1 | 4.88
CN1CCN(c2ccc(Nc3ncc([N+](=O)[O-])c(Nc4ccccc4O)n3)cc2)CC1 | 6.99
O=C1c2cc(I)ccc2SC1c1ccccc1 (configuration not stated) | 1.43
O=C(N[C@H]1CCN(Cc2ccc(OCCN3CCNCC3)c(Br)c2)C1)c1ccc(Cl)c(Cl)c1 | 6.9
COc1cccc(-c2ccc(NC(=O)C3CCCN(Cc4cccc(OC)c4O)C3)cc2)c1 (configuration not stated) | 4.35
Cc1ccc(CNC(=O)[C@H](Cc2ccccc2)Nc2ccnc(NCC3CCCCC3)n2)cc1 | 11.1
Cc1cnc(C(=O)Nc2ccc3c(c2)CCCN(Cc2c[nH]c4cnccc24)C3)cn1 | 0
Oc1ccc(CCCNc2nc(NCc3ccccc3-c3ccccc3)nc(N3CCNCC3)n2)cc1 | 14.9
COc1ccc2[nH]ccc(=NN=Cc3ccc(Cl)cc3)c2c1 | 0.74
O=C(Cc1cccc(O)c1)Nc1ccc(-c2cccc(-c3nc4cc(C(F)(F)F)ccc4[nH]3)c2)cc1 | 8.93
O=C(/C=C/c1ccc(Cl)c(Cl)c1)NCCCCCCN1CCCN(C(=O)Nc2ccc(C(F)(F)F)cc2)CC1 | 12.3
C[C@H](Cc1ccc(OCCCCCCOc2ccc(C[C@@H](C)N[C@H](C)c3ccccc3)cc2)cc1)NC[C@H](O)c1cccc(Cl)c1 | 19.6
Cc1cccc2nc(-c3cccc(-c4cccc(NC(=O)c5csnn5)c4)c3)[nH]c12 | 2.7
N=C(Nc1cccc(Cc2ccccc2)n1)Nc1ncccn1 | 17.2
CC(C)c1ccc(S(=O)(=O)Nc2cccc(CCN3CCC(N4CCCCC4)CC3)c2)cc1 | 9.52
O=C(Nc1ccc(SC(F)(F)F)cc1)Nc1ccnc2ccccc12 | 9.29
Cc1[nH]c(C)c(-c2ccc(OCCCc3ccccn3)cc2)c(=O)c1Br | 0

Structure (SMILES) | IFI [%]
COc1ccc(NC(=O)Nc2ccc(Nc3nc(C)cc(N4CCCC4)n3)cc2)cc1 | 11.8
Cc1cc(-c2cccc(CNCc3ccc(F)cc3)c2)ccc1S(=O)(=O)NCCN1CCCC1 | 12.9
C=CCNC(CCCCC)c1ccc(OCCOc2ccc(C(CCCCC)NCC=C)cc2)cc1 (configuration not stated) | 18.3
N#Cc1cccc(Nc2nccc(NCC(O)c3ccccc3C(F)(F)F)n2)c1 (configuration not stated) | 19.2
CCn1c(-c2nonc2N)nc2c(-c3cccc(NC(=O)Nc4ccc(Cl)cc4)c3)ncc(OCCCN)c21 | 19.3
Cc1cc(N[C@@H](Cc2ccccc2)C(=O)NCc2cccc(F)c2)nc(NCc2ccccc2C)n1 | 4.88
N#Cc1cccc(CN2CCCN(Cc3ccc(C(=O)Nc4ccc(Cl)cc4)cc3)CC2)c1 | 7.87
CCn1c(-c2nonc2N)nc2c(-c3cccc(NC(=O)Nc4cccc(C#N)c4)c3)ncc(OCCCN)c21 | 16.7
CC(C)(C)c1ccc(CN2CCC(CNC(=O)c3cc(-c4cccc(Cl)c4)cs3)C2)cc1 (configuration not stated) | 12.2
O=C(/C=C/c1ccc(Cl)c(Cl)c1)NCCCCCN1CCC(CCNC(=O)/C=C/c2ccc(Cl)c(Cl)c2)CC1 | 11.2
COc1c(Br)cc(Br)cc1-c1ccc(CN2C3CCCC2CCC3)[nH]1 | 6.82
CN(C)Cc1cccc(-c2cnc(N)c(-c3nc4cc(S(C)(=O)=O)ccc4[nH]3)c2)c1 | 7.41
COC(=O)c1ccc2nc(-c3cc(-c4cccc(-c5ccccc5)c4)cnc3N)[nH]c2c1 | 2.94
C[C@H](Cc1ccc(S(=O)(=O)c2ccc(C[C@@H](C)NC[C@H](O)c3cccc(Cl)c3)cc2)cc1)NC[C@H](O)c1cccc(Cl)c1 | 22.7
CCC(C)c1ccc(Nc2nc(C)cc(N(CC)CCCN3CCCCC3)n2)cc1 (configuration not stated) | 19.5
O=C(/C=C/c1ccc(Cl)c(Cl)c1)NC1CCC(CN2CCC(c3nc4cccnc4[nH]3)CC2)CC1 (configuration not stated) | 4.96
CC(C)COc1ccc(Cl)cc1Cc1ccc(-c2nc3cc(F)c(F)cc3[nH]2)o1 | 13.7
O=[N+]([O-])c1ccc(N/C(=N\c2ccccc2Br)NC2CCCc3ccccc32)c(O)c1 (configuration not stated) | 4.17
COc1ccc(CNCc2ccc(-c3ccc(-c4nc5cc(F)ccc5[nH]4)cc3)cc2)cc1 | 13.1
Cc1[nH]c(C)c(-c2ccc(OCCSc3ccncc3)cc2)c(=O)c1Br | 3.7
COc1cccc(CCNc2nc(NCc3ccccc3)c3cc(OC)c(OC)cc3n2)c1 | 5.93
Oc1ccc(CCNc2nc(NCc3ccccc3-c3ccc(C(F)(F)F)cc3)nc(N3CCNCC3)n2)cc1 | 13.1
COc1ccc(/N=C(\N)Nc2ccccc2)nc1Cc1ccccc1 | 30.2

Structure (SMILES) | IFI [%]
Cn1nccc1C(=O)NCCNCc1ccc(-c2ccc(-c3nc4cc(F)ccc4[nH]3)cc2)cc1 | 8.91
Cc1cccc2nc(-c3cccc(-c4ccc(NC(=O)C(C)CN(C)C)cc4)c3)[nH]c12 (configuration not stated) | 5.45
N#Cc1cc(C(=O)c2cc(Br)ccc2O)cn(-c2cc(Cl)cc(Cl)c2)c1=O | 20.6
COc1ccccc1C1CCN(C2CCC(NC(=O)/C=C/c3ccc4c(c3)OC(F)(F)O4)CC2)CC1 (configuration not stated) | 9.84
Clc1ccc(OCCC2CCN(CCCCCCCN3CCC(CCOc4ccc(Cl)c(Cl)c4)CC3)CC2)cc1Cl | 18.6
O=C(O)c1cccnc1Sc1ccc(Cl)cc1 | 0
CN1CCN(CC2(Nc3nccc(NCc4ccc(Cl)cc4Cl)n3)CCCCC2)CC1 | 35.7
C[C@H](Cc1ccc(OCCCCCCCOc2ccc(C[C@@H](C)NC[C@H](O)c3cccc(Cl)c3)cc2)cc1)NC[C@H](O)c1cccc(Cl)c1 | 22.1
CCn1c(-c2nonc2N)nc2c(-c3ccccc3)ncc(OCCCNCCCN3CCOCC3)c21 | 3.08
CCN(CC)C(C)(C)CN(Cc1ccc(-c2ccc(C(F)(F)F)cc2)cc1)C(=O)Cn1c(CCc2cccc(F)c2F)nc(=O)c2ccccc21 | 6.94
CN1CCN(c2ccc(Nc3c(C(N)=O)cnc4cc(-c5ccoc5)ccc34)cc2)CC1 | 4.73
CCN(CC)CCOc1ccc(N(Cc2ccc(C(C)(C)C)cc2)C(=O)c2ccc(Cc3ccccc3)cc2)cc1OC | 5.84
CSc1ccc2ccccc2c1CCNCCCCNCCc1c(SC)ccc2ccccc12 | 17
COc1ccc2nccc([C@@H](O)CN3CCC(NCc4ccc5nc[nH]c(=O)c5c4)CC3)c2c1 | 0
O=C(/C=C/c1ccc(Cl)c(Cl)c1)NCCCCCN1CCCC(CCCNC(=O)Nc2ccc(C(F)(F)F)cc2)C1 (configuration not stated) | 11.3
CC(C)CCNC(=O)C1Cc2c([nH]c3ccc(Br)cc23)C2(CCN(Cc3ccccc3)CC2)N1 (configuration not stated) | 7.04
O=C(/C=C/c1ccc(Cl)cc1)NCCCCCN1CCCN(C(=O)Nc2ccc(Cl)c(C(F)(F)F)c2)CC1 | 14.3
Cc1noc(C)c1-c1ccc2c(Nc3ccc([N+](=O)[O-])cc3)c(C(N)=O)cnc2c1 | 1.63
CCCOc1c(CCNCCCCNCCc2ccc3ccccc3c2OCCC)ccc2ccccc12 | 14.7
COc1cc2ccccc2c(OC)c1CNCCCCCCNCc1c(OC)cc2ccccc2c1OC | 12.9
NCCNc1ccc([N+](=O)[O-])cc1C(=O)Nc1cccc(C(F)(F)F)c1 | 1.45
N#Cc1ccc(N2CCN(Cc3cccc(-c4cccc(-c5nc6cc(C(F)(F)F)ccc6[nH]5)c4)c3)CC2)nc1 | 1.92
CN1CCCN(c2ccnc3cc4c(cc23)N(C(=O)c2ccc(Cl)cc2Cl)CC4)CC1 | 0.72

Source: ChEMBL document CHEMBL1157539, “Thousands of chemical starting points for antimalarial lead identification” (Nature, 2010)
